Inconclusive results are not listed. Where a call stands in place of a potency, no number is given. Calls of active or inactive are those of the source. Calls follow the shape of the dose curve; as a rule, active = well fitted curve in the direction sought with a large enough effect; inconclusive = small, poorly fitted or top-dose-only effect, or another doubt; inactive = no such curve, though single readings can be large; an effect the other way counts as inactive or inconclusive.

The target in one experiment is Arylsulfatase A (Homo sapiens) (UniProt P15289). The experiment can be described thus: qHTS screen for enhancers of Arylsulfatase A (ASA1): LOPAC Validation Assay (AID 720538). Also: potency is read from the fitted curve at half-maximal effect. Conditions: ASA enzyme activity, LOPAC qHTS enhancer assay; series mostly up to 57.5 µM. Summed up: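 First, ASA-I179S fibroblasts from an MLD patient adhered for 6 hrs. Next, compounds were added for 48h. Then pNCS substrate (0.5mM final) with lysis buffer reacted 14h at room temperature before NaOH stop and fluorescence measurement.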
Chain of Arylsulfatase A (Homo sapiens) (P15289 whole entry, looked up): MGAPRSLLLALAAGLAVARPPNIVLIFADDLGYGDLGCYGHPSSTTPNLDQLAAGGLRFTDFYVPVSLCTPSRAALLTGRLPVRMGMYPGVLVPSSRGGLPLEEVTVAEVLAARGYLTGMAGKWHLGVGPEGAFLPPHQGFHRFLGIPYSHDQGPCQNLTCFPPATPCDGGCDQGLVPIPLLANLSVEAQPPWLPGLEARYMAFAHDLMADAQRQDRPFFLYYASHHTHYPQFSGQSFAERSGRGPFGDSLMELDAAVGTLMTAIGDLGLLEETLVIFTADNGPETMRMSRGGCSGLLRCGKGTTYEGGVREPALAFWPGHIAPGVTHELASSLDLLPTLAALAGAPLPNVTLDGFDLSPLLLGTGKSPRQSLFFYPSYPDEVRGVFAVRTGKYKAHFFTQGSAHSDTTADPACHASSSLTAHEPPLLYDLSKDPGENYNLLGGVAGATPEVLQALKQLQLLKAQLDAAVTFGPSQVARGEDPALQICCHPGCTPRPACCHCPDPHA
For orientation: qHTS replaces the single test concentration by a dilution series.
Take `NC(Cc1cc(O)c(O)cc1O)C(=O)O` (centres undefined): the Potency is 16.9 µM (active).

Regarding `C=CCN1CC[C@]23c4c5ccc(O)c4O[C@H]2/C(=N/NC(=O)c2ccccc2)CC[C@@]3(O)[C@H]1C5`, the Potency result is “inactive”.

As for `C[Se]C[C@H](N)C(=O)O`, the Potency entry was “inactive”.

Turning to `C[N+](C)(C)CC#CCN1CCCC1=O`, the Potency result is “inactive”.

With `O=S1(=O)N(CCN2CC=C(c3c[nH]c4cc(F)ccc34)CC2)c2cccc3c2N1CCC3`, the Potency result is “inactive”.

Regarding `CC(N)Cc1c[nH]c2ccc(O)cc12` (centres undefined), the Potency was 9.53 µM (active).

With `OCc1cnc[nH]1`, the Potency result was “inactive”.

With `CCCN1CC[C@@H]2c3cc(O)ccc3CC[C@@H]21`, the Potency result is “inactive”.

As for `CCN(CCCl)Cc1ccccc1Br`, the Potency result is “inactive”.

Test system in a further experiment: not listed separately
Put plainly: qHTS for compounds that reverse cellular toxicity of Amyloid beta (A-beta) peptide in yeast: LOPAC Validation Assay (AID 720559). Conditions: yeast expressing A-beta; series mostly up to 46.1 µM. The method, boiled down:
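Activity is expressed relative to DMSO and an equimolar ferric chloride/clioquinol mix. Compounds were pinned into medium with A-beta-expressing yeast, grown 48 hr at 30 C, then read by absorbance at 600 nm.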
As to `C[N+]1(C)C2CCC1CC(OC(=O)c1c[nH]c3ccccc13)C2` (centres undefined), the molecule was called inactive.

In the case of `O=[N+]([O-])/C=C/c1ccc2c(c1)OCO2`, the result was inactive.

In the case of `CCNC(=O)[C@H]1O[C@@H](n2cnc3c(N)ncnc32)[C@H](O)[C@@H]1O`, the molecule was classed as inactive.

As for `CCCN1CCc2cc(O)cc3c2[C@H]1Cc1ccc(O)c(O)c1-3`, the molecule was classed as inactive.

In the case of `NC(Cc1cc(O)c(O)cc1O)C(=O)O` (centres undefined), the result was inactive.

As to `NC(=O)c1cc(N2CC2)c([N+](=O)[O-])cc1[N+](=O)[O-]`, the call was inactive.

Take `C=CCN1CC[C@]23c4c5ccc(O)c4O[C@H]2/C(=N/NC(=O)c2ccccc2)CC[C@@]3(O)[C@H]1C5`: the molecule was called inactive.

For the molecule `N[C@@H](Cn1oc(=O)[nH]c1=O)C(=O)O`, the outcome was inactive.

On to `CCCCCCC(C)(C)c1ccc([C@@H]2C[C@H](O)CC[C@H]2CCCO)c(O)c1`, for which the outcome was inactive.

In the case of `C[C@@H]1O[C@@H](O[C@H]2C[C@@H](O)[C@]3(CO)[C@@H]4C(CC[C@]3(O)C2)[C@@]2(O)CC[C@H]([C@@H]3COC(=O)C3)[C@@]2(C)C[C@H]4O)[C@H](O)[C@H](O)[C@H]1O` (some centres undefined), the call was inactive.

Consider `CC(N)[C@H](O)c1ccc(O)c(O)c1` (some centres undefined), for which the call was inactive.

Turning to `CC(N)Cc1c[nH]c2ccc(OCc3cccs3)cc12` (centres undefined), the molecule was called inactive.

As for `COc1ccc(OC)c(C(O)C(C)N)c1` (centres undefined), the call was inactive.

On to `C[Se]C[C@H](N)C(=O)O`, for which the outcome was inactive.

In the case of `C[N+](C)(C)CC#CCN1CCCC1=O`, the molecule was classed as inactive.

Consider `O=S1(=O)N(CCN2CC=C(c3c[nH]c4cc(F)ccc34)CC2)c2cccc3c2N1CCC3`, for which the molecule was called inactive.

As for `NCC(O)c1cc(O)c(O)cc1F` (centres undefined), the molecule was classed as inactive.

With `O=[N+]([O-])c1ccc2nc(N3CCNCC3)ccc2c1`, the molecule was called inactive.

Take `CC(N)c1cccc(Cl)c1Cl` (centres undefined): the outcome was inactive.

Take `N#CCCN`: the result was inactive.

On to `CN1CCc2cc(O)cc3c2[C@H]1Cc1ccc(O)c(O)c1-3`, for which the outcome was inactive.

With `C[N+](C)(C)CCOC(=O)CBr`, the call was inactive.

As for `Clc1ccc(N2CC3CCC(C2)N3)nn1`, the molecule was classed as inactive.

Regarding `CC(N)Cc1c[nH]c2ccc(O)cc12` (centres undefined), the molecule was classed as inactive.

Take `CC(=O)NBr`: the molecule was called inactive.

For the molecule `N=C(N)c1ccc(CS(=O)(=O)F)cc1`, the molecule was called inactive.

Turning to `OCc1cnc[nH]1`, the molecule was classed as inactive.

As to `NCCc1c[nH]c2ccc(C(N)=O)cc12`, the outcome was inactive.

As for `CCCN1CC[C@@H]2c3cc(O)ccc3CC[C@@H]21`, the result was inactive.

With `CCCN(CCC)[C@H]1CCc2c(F)ccc(O)c2C1`, the call was inactive.

Turning to `CCN(CCCl)Cc1ccccc1Br`, the call was inactive.

As for `Cc1cc([C@@H]2CCCN2C)on1`, the result was inactive.

For `CCCN(CCC)CCc1ccc(O)c(O)c1`, the molecule was called inactive.

Regarding `COc1ccc2c(c1)c(CCN1CCOCC1)c(C)n2C(=O)c1cccc(Cl)c1Cl`, the call was inactive.

On to `C=CCN1CCc2cccc3c2[C@H]1Cc1ccc(O)c(O)c1-3`, for which the result was inactive.
